Compounds with a hit are over-represented: about 21% of the library has one in this group of screens.
NS1 function inh: qHTS Assay for Inhibitors of Influenza NS1 Protein Function; Potency, µM (top dose mostly 46.1 µM), for inactives: at the top dose activity, positive = more growth; actives 0.4% (n = 270,000); AID 2326, 2010; calls by dose curve; further: potency means the concentration at half of the fitted maximal effect; actives are rising curves; nearly all actives have a fitted effect of over 50% in size
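Growth recovery, yeast-based: influenza A NS1 expressed in S. cerevisiae causes slow growth, and suppressors are detected by OD600. The parent strain without NS1 is used as positive control.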
Sm TGR block: qHTS Assay for the Inhibitors of Schistosoma Mansoni Peroxiredoxins; Schistosoma mansoni thioredoxin glutathione reductase (TGR), Q962Y6; purified TGR, DTNB reduction, TNB absorbance 405 nm; Potency, µM (series often up to 114 µM), inactives show at the highest dose activity change, negative = inhibition, hits mostly inhibitors; actives 3% (n = 360,000); AID 485364, 2010; further: potency means the concentration at half of the fitted maximal effect; on the % scale 0 is the no-effect control and ±100 the full control effect; nearly all actives have a fitted effect of over 60% in size
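Kinetic colorimetric format: TGR-catalysed, NADPH-driven DTNB reduction monitored via TNB absorbance. Enzyme dispensed at 20 nM; compound exposure 15 min at room temperature before reaction start.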
Cycloheximide cs: Cycloheximide Counterscreen for Small Molecule Inhibitors of Shiga Toxin. max response, %. actives 12% (n = 300,000). cell reporter, cycloheximide protein synthesis inhibition counterscreen; in the data active means max response mostly above about 13%, no sharp cut-off; inactive means mostly below about 14%; further: read at 38.3 µM for the half of the compounds with a filed dose; 0% is about no effect
Pf growth 48h: Primary qHTS for delayed death inhibitors of the malarial parasite plastid, 48 hour incubation; Potency, µM (top dose mostly 28.7 µM), for inactives: at the top dose activity change, negative = inhibition, most hits filed as inhibitors; actives 5.9% (n = 310,000); P. falciparum luciferase growth in erythrocytes, 48 h; further: potency means the concentration at half of the fitted maximal effect; on the % scale 0 is the no-effect control and ±100 the full control effect
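Growth was read as firefly luciferase luminescence after a 48 h, 37 C, 5% CO2 exposure of compounds to reporter-bearing P. falciparum cultures (0.1% parasitemia, 2% hematocrit final) in Albumax-supplemented RPMI 1640.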
Shiga toxin inh: A qHTS for Small Molecule Inhibitors of Shiga Toxin; inhibition, % at 38.7 µM; Vero cells, Shiga toxin protein synthesis inhibition reporter; actives 9.2% (n = 290,000); in the data active means inhibition mostly above about 28%, no sharp cut-off; inactive means mostly below about 43%; further: 0% is about no effect
Pf growth 96h: Primary qHTS for delayed death inhibitors of the malarial parasite plastid, 96 hour incubation; P. falciparum luciferase reporter growth, 96 h; Potency, µM (highest dose often 28.7 µM), inactives show at the highest dose activity change, negative = inhibition, usual class: inhibitors; actives 6.9% (n = 320,000); AID 504834, 2011; further: potency means the concentration at half of the fitted maximal effect; on the % scale 0 is the no-effect control and ±100 the full control effect
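Compounds incubated with erythrocytes infected by luciferase-expressing P. falciparum (2% hematocrit, 0.05% parasitemia final) for 96 hours, 37 C in 5% CO2. Growth inhibition scored as decreased luciferase luminescence.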
Numbers without * were called inactive; ? = inconclusive; · = not tested or not shown. Unless noted, the call rests on the fitted dose curve; in most records, active means well fitted curve in the direction sought with a large enough effect; inconclusive means small, poorly fitted or top-dose-only effect, or another doubt; inactive means no such curve, though single readings can be large; an effect the other way counts as inactive or inconclusive.

SMILES	NS1 function inh	Sm TGR block	Cycloheximide cs	Pf growth 48h	Shiga toxin inh	Pf growth 96h
COc1ccc2c(c1OC)C(=O)OC2N1C(=O)CC[C@H]1C(=O)Nc1ccc(F)cc1F (stereo partly drawn)	-11.1%	-17.6%	1.1	13.9%	-4.9	-8.2%
CCN(CC)S(=O)(=O)c1cccc(NC(=O)COC(=O)/C=C/c2cccs2)c1	11.0%	9.5%	1.2	-22.1%	17.0	-9.9%
CCOC(=O)c1cc(C)sc1NC(=O)CSc1nccn1C	-19.8%	3.4%	49.9*	-3.3%	110.5*	20.4%
C/C(=N\OC(=O)c1ccc(Cl)cc1)c1sc(-c2ccccc2)nc1C	-1.4%	3.4%	19.4	203.8%	21.9	204.2%
N#C/C(=C\c1cc([N+](=O)[O-])c(N2CCOCC2)cc1N1CCOCC1)c1nc2ccccc2[nH]1	4.5%	-6.7%	-0.4	?	-1.3	11.7µM*
CCOC(=O)c1cc2c(C)n(-c3ccc(OCC)cc3)c(C)c2cc(C(=O)OCC)c1=O	5.9%	-0.6%	-7.0	?	-12.9	?
C=CCN=Cc1c(C)[nH]n(-c2ccccc2)c1=O	·	0.7%	22.1*	176.6%	93.5*	25.7%
CCOC(=O)c1sc(NC(=S)NC(=O)c2ccccc2)nc1C	·	-25.3%	41.9*	245.5%	165.3*	24.0%
COc1cccc(-n2c(-c3ccco3)nc3nc4ccccc4nc32)c1	6.0%	0.5%	-3.0	2.3%	-3.8	3.29µM*
Cc1ccc(C(=O)Nc2ccccc2NC(=O)c2ccc(C)o2)o1	0.6%	-1.8%	2.2	18.3%	1.8	9.7%
CC(C)Oc1ccc(S(=O)(=O)N2CCCCC2)cc1NC(=O)C1=COCCO1	·	0.5%	·	?	·	8.28µM*
COc1ccc(OCCC(=O)N2CCCCC2)cc1	4.1%	-11.3%	26.9*	126.8%	35.5*	·
N#Cc1c(SCc2c(Cl)cccc2Cl)nc(N)[nH]c1=S	·	-4.0%	·	3.2%	·	18.1%
COc1ccc(-c2cnnc(N/N=C/c3ccc(O)c(OC)c3)n2)cc1	-9.3%	-6.7%	20.3*	-11.0%	-0.6	5.22µM*
O=C(Nc1cccc2ccccc12)c1cccc([N+](=O)[O-])c1	-4.3%	18.9%	2.2	9.4%	-9.4	-23.9%
O=C(OCc1ccc(Br)cc1)c1cccnc1Cl	-7.9%	5.7%	26.6*	33.7%	72.6	28.3%
Cc1ccc(NCc2ccccc2O)c(C)c1	·	5.7%	19.8*	-21.1%	48.0*	-0.8%
Cc1ccccc1C1=NC(c2ccc(F)cc2F)ON1 (stereo not drawn)	1.2%	?	30.4*	124.6%	85.5	·
CCc1ccc2nc(/N=C(\N)NC(=O)c3ccccc3)nc(C)c2c1	0.1%	6.3%	1.0	9.28µM*	5.1	10.4µM*
NCCc1cnc(-c2cccc(C(F)(F)F)c2)[nH]1	·	·	3.9	·	-17.5	·
CCOC(=O)c1cc(NC(=O)Nc2nccs2)c(C)nc1C	15.7%	-14.9%	-5.6	25.8%	2.8	42.2%
COc1cc(/C=C2/CCCC(C(=O)C(F)(F)F)=C2O)ccc1O	8.4%	35.5µM*	1.4	11.6%	16.6	32.0%
CCOC(=O)C1CCN(C(=O)C2CCC(=O)N(CC3CCCCC3)C2)CC1 (stereo not drawn)	2.4%	-24.1%	-1.2	-3.4%	-4.3	?
CC(C)CN(CCNC(=O)c1cn(C)c2ccc(S(=O)(=O)N3CCOCC3)cc2c1=O)CC(C)C	·	2.6%	·	·	·	·
CCOC(=O)c1c(C)[nH]c(C(=O)Cn2c(=O)c3c(ncn3CC)n(Cc3ccccc3)c2=O)c1C	19.7%	-13.2%	-2.2	8.28µM*	24.1	10.4µM*
SMILES	NS1 function inh	Sm TGR block	Cycloheximide cs	Pf growth 48h	Shiga toxin inh	Pf growth 96h
Cc1ccc2ccc(C(Nc3cccc(C(F)(F)F)c3)c3cccnc3)c(O)c2n1 (stereo not drawn)	5.2%	2.24µM*	-6.5	?	-6.4	?
COC(=O)c1sc(NC(=S)NC(=O)c2ccccc2Cl)nc1C	14.1%	-6.3%	40.3*	105.8%	65.1*	10.2%
CCc1nc(NCC2CCCO2)c(C#N)c2c1COC(C)(C)C2 (stereo not drawn)	-10.0%	17.4%	1.3	?	10.9	?
CCn1nc([N+](=O)[O-])c(C(C#N)c2nc3cc(C(F)(F)F)ccc3s2)c(Cl)c1=O (stereo not drawn)	13.1%	3.98µM*	-1.0	·	-7.7	21.0%
O=C(O)c1ccccc1N[C@H](c1ccccc1)c1ccc2cccnc2c1O	-35.8%	·	·	·	·	·
CCN(CC(=O)Nc1ccc(C)c(S(=O)(=O)N2CCOCC2)c1)Cc1ccccc1	·	-6.7%	·	11.7µM*	·	?
CCOC(=O)c1ccc(NC2=CC(=O)C(=O)c3ccccc32)cc1	28.1%	2.3%	13.5	5.86µM*	23.3	70.0%
O=C(Cn1nnc2c(cnn2-c2ccc(F)cc2)c1=O)OC1CCCCC1	-6.3%	1.1%	27.5*	16.2%	64.2	·
COC(=O)C1=C(C)N(c2ccc(OC)cc2)C(C)=C(C(=O)OC)C1c1ccc(OC)cc1	-0.5%	4.7%	2.9	?	28.4	?
CCC(C)[C@H](NC(=O)C1CC(=O)N(c2ccc(OC)cc2)C1)C(=O)N1CCCCC1 (stereo partly drawn)	?	-15.0%	-2.7	-7.8%	28.7	-7.8%
COc1ccccc1-c1cc(C(=O)Nc2cc(OC)c(OC)c(OC)c2)no1	·	6.4%	·	·	·	·
N/C(=N\OC(=O)c1ccc(Cl)c([N+](=O)[O-])c1)c1ccccn1	·	-22.1%	72.3*	72.4%	140.9*	?
O=C1/C(=C/C=C/c2ccco2)SC(=S)N1c1ccc(O)cc1	6.5%	4.47µM*	12.0	12.5%	44.9	14.4%
COCC1CCN(C(=O)C2CCC(=O)N(C3CCCC3)C2)CC1 (stereo not drawn)	9.8%	1.0%	14.8*	11.3%	49.3	-5.0%
COc1ccc(CCC(=O)OCC(=O)Nc2ccccc2)cc1	-23.6%	-1.2%	20.4*	58.4%	68.5	99.1%
Cc1sc2nc(SCCN(C)C)n(-c3ccccc3)c(=O)c2c1-c1ccc(F)cc1	17.5%	-16.1%	13.1	10.4µM*	-7.5	?
O=S(=O)(c1cccc2cccnc12)N1CCN(c2ccc(F)cc2)CC1	-11.1%	8.5%	-2.5	-7.2%	-5.6	14.7µM*
Cc1ccc(-c2cc(C(=O)Nc3nccs3)c3ccccc3n2)o1	-25.2%	7.08µM*	-2.5	?	-4.7	9.28µM*
CCCn1nnc(NC(=O)c2ccc(-c3ccccc3)cc2)n1	-31.1%	-7.4%	20.6*	?	100.1*	?
CCOC(=O)c1c(NC(C)=O)c2c3c(sc2n1Cc1nc(-c2ccccc2OCC)oc1C)CCCC3	·	15.6%	·	·	·	·
COc1ccc(-c2noc(CSc3nc(N)cc(=O)[nH]3)n2)cc1OC	·	9.9%	·	·	·	·
COc1ccc(S(=O)(=O)N(CC(=O)NCCSc2ccccc2)c2ccc(Cl)cc2)cc1	·	7.6%	·	·	·	·

Bioassay records (PubChem BioAssay)
